Assay results published in the antibiotic and cytotoxicity screens of Wong et al. (2023).
About 1,500 (3.8%) of roughly 39,000 compounds were called active. The list comes from a sample in which actives are over-represented; it also holds similar structures and randomly drawn compounds.

Test system: HSkMC (human skeletal muscle cells)
Test: cytotoxicity call (relative viability < 0.9)
Conditions: 10 µM

| Structure (SMILES) | cytotoxicity call |
| --- | --- |
| C[C@@H]1CN([C@@H](C)CO)C(=O)c2cc(NS(=O)(=O)c3ccc(Cl)cc3)ccc2O[C@H]1CN(C)Cc1ccc(Oc2ccccc2)cc1 | inactive |
| C[C@@H]1CN([C@H](C)CO)C(=O)c2cccc(NC(=O)Nc3ccc(F)cc3)c2O[C@@H]1CN(C)CC1CCCCC1 | inactive |
| Cc1ccc(S(=O)(=O)Nc2ccc3c(c2)C(=O)N([C@@H](C)CO)C[C@@H](C)[C@@H](CN(C)C(=O)Nc2cccc4ccccc24)OCCCC[C@H](C)O3)cc1 | inactive |
| COc1ccc(CN(C)C[C@H]2Oc3c(NC(=O)Nc4ccc(C(F)(F)F)cc4)cccc3C(=O)N([C@H](C)CO)C[C@H]2C)cc1 | inactive |
| Cc1ccc(S(=O)(=O)Nc2ccc3c(c2)C(=O)N([C@@H](C)CO)C[C@@H](C)[C@@H](CN(C)C(=O)Nc2ccc(C(F)(F)F)cc2)O3)cc1 | inactive |
| C[C@H](CO)N1C[C@H](C)[C@@H](CN(C)C(=O)c2ccccc2)OCCCC[C@H](C)Oc2ccc(NC(=O)NC3CCCCC3)cc2C1=O | inactive |
| C[C@H](CO)N1C[C@H](C)[C@@H](CN(C)Cc2ccc(Cl)c(Cl)c2)Oc2ccc(NS(=O)(=O)c3cccs3)cc2CC1=O | inactive |
| C[C@H](NC(=O)[C@@H](Cc1ccc2ccccc2c1)NC(=O)[C@@H](C)N)C(=O)N[C@@H](Cc1c[nH]c2ccccc12)C(=O)N[C@H](Cc1ccccc1)C(=O)N[C@@H](CCCCN)C(N)=O | inactive |
| NC(=O)CCN1C(=O)c2ccccc2C1=O | inactive |
| COc1ccc2c3c(n(c2c1)C)[C@H](CO)N(C[C@]13CCN(CC1)C(=O)CN1CCOCC1)C(=O)Nc1ccc(cc1)F | inactive |
| C[C@@H]1CN([C@@H](C)CO)C(=O)c2cc(NC(=O)C3CC3)ccc2O[C@H]1CN(C)S(=O)(=O)c1ccc(F)cc1 | inactive |
| C[C@@H]1CN([C@@H](C)CO)C(=O)c2cc(NS(=O)(=O)c3cn(C)cn3)ccc2O[C@@H](C)CCCCO[C@H]1CN(C)C(=O)Nc1cccc2ccccc12 | active |
| C[C@@H]1CN([C@@H](C)CO)C(=O)c2cc(NC(=O)Nc3ccccc3)ccc2O[C@@H](C)CCCCO[C@@H]1CN(C)Cc1ccncc1 | inactive |
| C[C@H](CO)N1C[C@H](C)[C@H](CN(C)Cc2ccc(C(F)(F)F)cc2)Oc2ccc(NC(=O)Cn3cnnn3)cc2CC1=O | inactive |
| C[C@@H]1CCCCO[C@H](CN(C)C(=O)Nc2ccccc2)[C@@H](C)CN([C@H](C)CO)C(=O)c2cc(NC(=O)Nc3ccc(F)cc3)ccc2O1 | inactive |
| Cc1noc(C)c1NC(=O)Nc1ccc2c(c1)CC(=O)N([C@H](C)CO)C[C@@H](C)[C@H](CN(C)S(=O)(=O)c1cccs1)O2 | inactive |
| O=C(N[C@H](c1ccc(F)cc1)c1ccc2ccccc2n1)C1CCN(Cc2ccc3ccccc3n2)CC1 | inactive |
| C[C@H]1CN([C@@H](C)CO)S(=O)(=O)c2ccc(C#Cc3ccccc3F)cc2O[C@H]1CN(C)C(=O)c1ccc2c(c1)OCO2 | inactive |
| CC1CC(OC(=O)C(O)c2ccccc2)CC(C)(C)C1 (stereo not drawn) | inactive |
| O=C(C[C@H]1C[C@@H]2c3cc(NC(=O)NC4CCCC4)ccc3O[C@@H]2[C@@H](CO)O1)NCc1ccc(-c2ccccc2)cc1 | active |
| N#Cc1c(Oc2ccc(F)c(NC(=O)Cc3cccc(C(F)(F)F)c3)c2)ccc2nc(NC(=O)C3CC3)sc12 | active |
| Cc1ccc(S(=O)(=O)Nc2ccc3c(c2)C(=O)N([C@H](C)CO)C[C@H](C)[C@H](CN(C)Cc2ccc(Oc4ccccc4)cc2)O3)cc1 | inactive |

| Structure (SMILES) | cytotoxicity call |
| --- | --- |
| C[C@@H]1CN([C@H](C)CO)C(=O)Cc2cc(NC(=O)Nc3ccc(C(F)(F)F)cc3)ccc2O[C@H]1CN(C)Cc1ccc(-c2ccccc2)cc1 | active |
| Cc1nnc(SCC2=C(C(=O)O)N3C(=O)[C@@H](NC(=O)Cn4cnnn4)[C@H]3SC2)s1 | inactive |
| C[C@@H]1CN([C@@H](C)CO)C(=O)c2cc(NC(=O)NC3CCCCC3)ccc2O[C@@H](C)CCCCO[C@H]1CN(C)C(=O)Cc1ccccc1 | inactive |
| C[C@H](CO)N1C[C@H](C)[C@@H](CN(C)C(=O)Nc2cccc(Cl)c2Cl)OCc2ccccc2-c2c(n(C)c3ccccc23)C1=O | active |
| C[C@H](CO)N1C[C@H](C)[C@H](CN(C)Cc2ccncc2)OCCCC[C@H](C)Oc2ccc(NC(=O)c3ccccc3)cc2C1=O | inactive |
| C[C@H]1CN([C@@H](C)CO)C(=O)CCCn2cc(nn2)CO[C@H]1CN(C)C(=O)C1CC1 | inactive |
| C[C@@H]1CCCCO[C@H](CN(C)Cc2ccc(C(=O)O)cc2)[C@H](C)CN([C@H](C)CO)C(=O)c2cc(NC(=O)Nc3ccc(F)cc3)ccc2O1 | inactive |
| COc1ccc2c3c(n(c2c1)C)[C@H](CO)N(C[C@]13CCN(CC1)C(=O)c1ccccn1)C(=O)c1ccccn1 | inactive |
| C[C@@H]1CN([C@H](C)CO)C(=O)Cc2cc(NC(=O)Nc3ccc(C(F)(F)F)cc3)ccc2O[C@@H]1CN(C)CC1CCCCC1 | active |
| C=CCC[C@@H](Cc1ccc(F)cc1)C(=O)O[C@@H](CNC(=O)[C@H](CC=C)CC(=O)N(CCO)Cc1ccccc1)c1ccccc1 | active |
| C[C@H](CO)N1C[C@H](C)[C@H](CN(C)Cc2ccc(-c3ccccc3)cc2)Oc2ccc(NC(=O)C3CCCCC3)cc2CC1=O | inactive |
| C[C@@H]1CN([C@@H](C)CO)C(=O)c2cccc(NC(=O)CCCCCC(=O)Nc3ccccc3N)c2O[C@H]1CN(C)Cc1ccc(-c2ccccc2)cc1 | inactive |
| Cc1noc(C)c1S(=O)(=O)Nc1ccc2c(c1)C(=O)N([C@H](C)CO)C[C@@H](C)[C@H](CN(C)S(=O)(=O)c1cccs1)O2 | inactive |
| C[C@@H](O)C#Cc1ccc2c(c1)O[C@H](CN(C)C(=O)C1CCCCC1)[C@@H](C)CN([C@@H](C)CO)S2(=O)=O | inactive |
| C[C@@H]1CN([C@@H](C)CO)C(=O)c2cc(NC(=O)Nc3ccc(C(F)(F)F)cc3)ccc2O[C@H]1CN(C)Cc1ccncc1 | inactive |
| CN(C)C1CCN(C(=O)c2cnc(-c3noc4cc(-c5ccccc5C(F)(F)F)ccc34)s2)CC1 | inactive |
| Cc1ccc(S(=O)(=O)Nc2ccc3c(c2)C(=O)N([C@@H](C)CO)C[C@H](C)[C@H](CN(C)Cc2ccccc2)OCCCC[C@@H](C)O3)cc1 | inactive |
| C[C@@H]1CN([C@H](C)CO)C(=O)c2cc(NC(=O)Nc3ccccc3)ccc2O[C@@H]1CN(C)Cc1ccc(C(F)(F)F)cc1 | active |
| O=C(O)CN(CC(=O)O)Cc1cc2c(-c3ccccc3C(=O)O)c3cc(CN(CC(=O)O)CC(=O)O)c(=O)cc-3oc2cc1O | inactive |
| C[C@@H]1CN([C@@H](C)CO)C(=O)c2cc(NC(=O)NC3CCCCC3)ccc2O[C@H]1CN(C)Cc1ccc(Oc2ccccc2)cc1 | active |
| C[C@@H]1CN([C@H](C)CO)C(=O)c2c(c3ccccc3n2C)-c2ccccc2CO[C@H]1CN(C)Cc1ccccc1 | active |
